Experimental data reported in PubChem BioAssay AID1159580 (chemical genetic matrix, 2015).
“And” between values parts separate entries of the source, which are not always exact repeats. Equal entries are not always repeated. About 2,000 (36%) of roughly 5,500 compounds were called active. Inconclusive results (about 18%) are left out. Cut-off read from the data, not from the text of the source: active = normalized growth mostly below about 0.91 (no sharp cut-off); inconclusive = no clear call, values can overlap the other calls; inactive = mostly above about 0.92. The list shows a part of the results.

Experiment: chemical genetic growth profiling, strain panel (AID 1159580);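 note: tested at 20 µM; growth read once vehicle control cultures reached saturation at 30 °C; 1 = growth at the plate median or of vehicle wells; lower values mean less growth of the strain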
Conditions: S. cerevisiae deletion strains, growth OD

Measured: normalized growth

NCC(O)c1ccc(O)cc1 (stereo not given)
inactive: locus YAL013W, strain DEP1, active compounds read low 0.996 and 1.01 | locus YAL021C, strain ccr4, active compounds read low 1.01 | locus YAL026C, strain drs2, active compounds read low 1.01 | locus YAL030W, strain snc1, active compounds read low 0.997 | locus YAL040C, strain CLN3, active compounds read low 1 | locus YBL061C, strain skt5, active compounds read low 1.01 | locus YBR009C, strain hhf1, active compounds read low 0.995 | locus YBR021W, strain FUR4, active compounds read low 0.987 | locus YBR023C, strain chs3, active compounds read low 0.998 | locus YBR171W, strain sec66, active compounds read low 0.995 | locus YBR229C, strain ROT2, active compounds read low 0.977 | locus YBR231C, strain swc5, active compounds read low 1.02 | locus YBR279W, strain paf1, active compounds read low 1.02 | locus YCL011C, strain gbp2, active compounds read low 1.03 | locus YCL016C, strain dcc1, active compounds read low 1.03 | locus YCL029C, strain bik1, active compounds read low 0.966 | locus YCL061C, strain MRC1 (second series), active compounds read low 1.01 | locus YCL069W, strain vba3, active compounds read low 1 | locus YCR088W, strain abp1, active compounds read low 0.993 | locus YDL005C, strain med2, active compounds read low 0.998 | locus YDL035C, strain GPR1, active compounds read low 1.01 | locus YDL040C, strain nat1, active compounds read low 0.999 | locus YDL074C, strain BRE1, active compounds read low 1 | locus YDL101C, strain DUN1, active compounds read low 0.987 | locus YDL134C, strain PPH21, active compounds read low 0.996 | locus YDL185W, strain tfp1, active compounds read low 0.977 | locus YDL192W, strain arf1, active compounds read low 0.984 | locus YDR001C, strain nth1, active compounds read low 1.01 | locus YDR069C, strain doa4, active compounds read low 0.996 | locus YDR101C, strain arx1, active compounds read low 0.987 | locus YDR137W, strain rgp1, active compounds read low 1.02 | locus YDR150W, strain NUM1, active compounds read low 1.01 and 1 | locus YDR159W, strain sac3, active compounds read low 0.963 | locus YDR162C, strain NBP2, active compounds read low 0.999 | locus YDR195W, strain ref2 0.947 | locus YDR297W, strain sur2, active compounds read low 1.02 | locus YDR318W, strain mcm21, active compounds read low 0.963 | locus YDR334W, strain swr1, active compounds read low 1 | locus YDR335W, strain msn5, active compounds read low 1.01 | locus YDR363W, strain ESC2, active compounds read low 1 | locus YDR388W, active compounds read low 0.97 | locus YDR392W, strain spt3, active compounds read low 0.995 | locus YDR502C, strain sam2, active compounds read low 0.988 | locus YEL003W, strain gim4, active compounds read low 1.01 | locus YEL037C, strain rad23, active compounds read low 1.01 | locus YEL061C, strain CIN8 (second series), active compounds read low 0.999 | locus YEL061C, strain CIN8, active compounds read low 1 | locus YER002W, strain NOP16, active compounds read low 1 | locus YER015W, strain faa2, active compounds read low 1.01 | locus YER016W, strain bim1, active compounds read low 0.999 | locus YER110C, active compounds read low 0.976 | locus YER111C, strain swi4, active compounds read low 1.01 | locus YER155C, strain BEM2 (second series), active compounds read low 0.977 | locus YER155C, strain BEM2, active compounds read low 0.99 | locus YER167W, strain BCK2, active compounds read low 0.992 | locus YFR010W, strain ubp6, active compounds read low 0.998 | locus YGL078C, strain dbp3, active compounds read low 0.988 | locus YGL086W, strain mad1, active compounds read low 0.993 | locus YGL167C, strain pmr1, active compounds read low 0.997 | locus YGL173C, strain kem1, active compounds read low 1.01 | locus YGL227W, strain vid30, active compounds read low 0.995 | locus YGL240W, strain doc1, active compounds read low 0.985 | locus YGL248W, strain PDE1, active compounds read low 0.989 | locus YGL253W, strain hxk2, active compounds read low 1.03 | locus YGR078C, strain PAC10, active compounds read low 0.989 and 1.03 | locus YGR135W, strain pre9, active compounds read low 0.984 | locus YGR229C, strain SMI1, active compounds read low 1 and 1.01 | locus YGR252W, strain gcn5, active compounds read low 1.03 | locus YHR013C, strain ard1, active compounds read low 0.978 | locus YHR027C, strain rpn1, active compounds read low 1.01 | locus YHR030C, strain SLT2, active compounds read low 0.983 and 0.979 | locus YHR079C, strain IRE1 (second series), active compounds read low 0.975 | locus YHR079C, strain IRE1, active compounds read low 0.982 | locus YHR094C, strain hxt1, active compounds read low 0.986 | locus YHR129C, strain ARP1, active compounds read low 0.994 | locus YHR142W, strain chs7, active compounds read low 1.02 | locus YHR200W, strain rpn10, active compounds read low 0.98 | locus YIL066C, strain RNR3, active compounds read low 0.998 | locus YIL073C, strain SPO22, active compounds read low 0.986 | locus YIL125W, strain kgd1, active compounds read low 0.982 | locus YIR030C, strain dcg1, active compounds read low 0.983 | locus YJL092W, strain hpr5, active compounds read low 1.01 | locus YJL095W, strain BCK1 (second series), active compounds read low 1.01 | locus YJL095W, strain BCK1, active compounds read low 0.962 and 1 | locus YJL115W, strain asf1, active compounds read low 1.01 | locus YJL129C, strain trk1, active compounds read low 1.01 | locus YJL134W, strain LCB3, active compounds read low 0.995 | locus YJL154C, strain vps35, active compounds read low 0.99 | locus YJL164C, strain tpk1, active compounds read low 0.994 | locus YJL166W, strain qcr8, active compounds read low 0.999 | locus YJL168C, strain set2, active compounds read low 0.976 | locus YJL187C, strain SWE1 (second series), active compounds read low 0.988 | locus YJR043C, strain POL32, active compounds read low 0.994 | locus YJR066W, strain TOR1, active compounds read low 0.919 | locus YJR075W, strain HOC1, active compounds read low 0.993
